Values joined by “and” are separate entries in the source; they are usually repeats but may differ in a detail not shown here. Identical values can stand only once. About 79,000 compounds went through this panel and 15% of them were active in at least one assay; those are over-represented in the sample as a whole. Values without a mark were called inactive. Active and inactive are the calls of the source. Cut-off read from the data, not from the text of the source: active = growth inhibition above about 70%; inactive = the rest.
assay: NCI Yeast Anticancer Drug Screen. Data for the mlh1 rad18 strain (AID 175); details: S. cerevisiae mlh1 rad18 strain growth inhibition; at 5.0 µM (retest, dose inferred, filed as 0.5); stronger effect = higher value
Method in brief: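 Steps: expose repair-defective yeast to compound; measure growth; express inhibition against vehicle-treated controls.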

SMILES | growth inhibition
c1ccc(NC2=NCCN2)nc1 | -13%
C[CH2][Sn]([CH2]C)([CH2]C)[O]C(=O)CO | 12%
CC12CCC(O)CC1CCC1C2CCC2(C)C1CC1CC(=O)OC12 (centres undefined) | 85% (active)
Nc1ccc(N=Nc2ccccc2)cc1 | 1%
C[n+]1c(/C=C/c2ccc(O)c3ncccc23)[se]c2ccccc21 | 43%
COC(=O)C1=C(C)N2CCSC2(C)C(C(=O)OC)C1c1cccc(Cl)c1 (centres undefined) | 6%
O=[N+]([O-])/C=C/c1ccccc1 | 71% (active)
CC12CCC(O)CC1CCC1C2CCC2(C)C(C(=O)CC(O)C(F)(F)F)CCC12 (centres undefined) | 0%
CC(C)NCC(O)c1ccc(O)c(O)c1.[Pt].c1ccc([PH+](c2ccccc2)c2ccccc2)cc1.c1ccc([PH+](c2ccccc2)c2ccccc2)cc1 | 9%
CCOC(=O)/C(=C\c1ccc(C(=O)OC)cc1)[Se]c1ccccc1 | -11%
CC/C(=C/c1ccc2c(c1)OCO2)[N+](=O)[O-] | 66%
CCOC(=O)C1=C(C)NC(=O)NC1c1ccc(N(CCCl)CCCl)cc1Cl (centres undefined) | 3%
S=C(S)N1CCOCC1 | 60%
CCOC(=O)c1ccccc1N | -1%
C[n+]1c(/C=C/c2ccc(O)c(O)c2)[se]c2ccccc21 | 18%
CS(=O)(=O)[O-].CS(=O)(=O)[O-].NC1CCCCC1N.[Pt+4] (centres undefined) | 99% (active)
COc1ccc2c(c1O)-c1cccc3c1[C@@H](C2)N(CCCl)CC3 | 52%
COC(=O)CC1(C(=O)O)CC2(Cl)C(Cl)=C(Cl)C1(Cl)C2(Cl)Cl (centres undefined) | 7%
CCCCN(C)CC(C(C)=O)C(c1ccccc1)c1c(O)c2ccccc2oc1=O (centres undefined) | 22%
O=[n+]1c2ccccc2n([O-])c2ccccc21.[Cl][Ni][Cl] | 92% (active)

SMILES | growth inhibition
COc1ccc(C(Cc2ccc(Cl)c(Cl)c2)NCCO)cc1 (centres undefined) | 3%
O=C(N/N=C/c1cc(Cl)cc(Cl)c1[O-])c1ccccc1O.O=C(N/N=C/c1cc(Cl)cc(Cl)c1[O-])c1ccccc1O.[Zn+2] | 95% (active)
Oc1ccc(Cl)cc1Sc1cc(Cl)ccc1O | 99% (active) and 89% (active)
O=S(=O)([O-])[O-].[OH3+].[OH3+].[OH3+].[Ru+2].c1ccccc1 | -38%
CCCCCC(Cn1ccnc1)c1ccc(Cl)cc1Cl (centres undefined) | 72% (active)
CC1=C(CO)C(=O)OC(C(C)C2CCC3C4CC5OC56C(O)C(N5CC5)=CC(=O)C6(C)C4CCC23C)C1 (centres undefined) | -1%
CCCC[CH2][Sn]([CH2]CCCC)[CH2]CCCC.CCCC[CH2][Sn]([CH2]CCCC)[CH2]CCCC | 46%
CCC[CH2][Sn]1([CH2]CCC)[O]C(=O)C(C(C)C)N=Cc2ccccc2[O]1 (centres undefined) | -2%
Oc1c(Cl)cc(-c2cc(Cl)c(O)c(Cl)c2)cc1Cl | 99% (active)
CC(=O)Nc1ccc(/C=N/N=C(/N)N[N+](=O)[O-])cc1 | 1%
CC(Br)c1ccccc1 (centres undefined) | 5%
C[Si]1(C)CCCCC2(C1)C(=O)NC(=O)NC2=O | -17%
CCCCCCCCCCCCCCCc1cccc(O)c1O | -6%
CC1(C)OC2OC3C(CN(CCCl)Cc4ccccc4)OC(c4ccccc4)OC3C2O1 (centres undefined) | -23%
FC(F)(F)c1nc2ccc(SSc3ccc4nc(C(F)(F)F)[nH]c4c3)cc2[nH]1 | 2%
O=[N+]([O-])c1csc([N+](=O)[O-])c1 | 99% (active)
CCc1cc2c(cc1-c1csc(C/C(N)=N/O)n1)C(C)(C)CCC2(C)C | 60%
CCCCCCCC[N+](CCCC)(CCCC)CCCC (tested in a mixture with another compound) | 99% (active)
CCC[CH2][Sn]([CH2]CCC)([S]C#N)[S]C#N | 97% (active)
